This note sets out measurements from PubChem BioAssay (NCATS).

Structures are written as SMILES. Activity calls are given as the source filed them. No rule for the calls is given here.

The conditions of the first assay: Ebola virus entry assay, blue channel fluorescence.
As to `CN(C)CCOc1ccccc1Cc1ccccc1`, the AC50 was 3.55 µM (active).
On the same count and under the same terms, with `NCc1ccccc1Sc1ccccc1CO` the figure was 39.8 µM (active); with `CCCOC(C(=O)OC1CCN(C)CC1)(c1ccccc1)c1ccccc1`, 7.94 µM (active).
As for `COc1cc2c(cc1OC)-c1cc(=Nc3c(C)cc(C)cc3C)n(C)c(=O)n1CC2`, the concentration at half-maximal activity (AC50) was 15.8 µM (active).
Take `CCN(CC)CCOC(=O)C(c1ccccc1)c1ccccc1`: the AC50 was 20 µM (active).
Consider `N[C@H](C(=O)O)[C@@H](O)c1ccc(O)c(O)c1`, for which the AC50 is 22.4 µM (active).
Same read-out and setting: with `CCCCOc1cc(C(=O)OCCN(CC)CC)ccc1N` the figure was 31.6 µM (active); with `CCOC(=O)COc1ccc2c(C)c(CCN(CC)CC)c(=O)oc2c1Cl`, 28.2 µM (active); with `CCN(CC)CCOC(=O)C(Cc1cccc2ccccc12)CC1CCCO1` (stereo not drawn), 12.6 µM (active).
Regarding `CO[C@@H]1[C@@H](O[C@@H]2O[C@H](C)[C@@H](O[C@H]3C[C@@](C)(O)[C@@H](O)[C@H](C)O3)[C@H](N(C)C)[C@H]2O)[C@@H](CC=O)C[C@@H](C)[C@@H](O[C@@H]2CC[C@H](N(C)C)[C@@H](C)O2)/C=C/C=C/C[C@@H](C)OC(=O)C[C@H]1OC(C)=O`, the AC50 is 3.16 µM (active).
The same measure, in the same setting: to `CN(C)CCOC(c1ccccc1)c1ccc(Br)cc1` (stereo not drawn) belongs 11.2 µM (active); to `CC(C)(C)c1ccc(C(O)CCCN2CCC(C(O)(c3ccccc3)c3ccccc3)CC2)cc1` (stereo not drawn), 1.41 µM (active); to `CCN(CC)CCOc1ccccc1C(=O)CCc1ccccc1`, 15.8 µM (active).
On to `COC(=O)Nc1nc2ccc(S(=O)c3ccccc3)cc2[nH]1` (stereo not drawn), for which the AC50 was 3.16 µM (active).
On the same count and under the same terms, to `CN(C)C/C=C(/c1ccc(Br)cc1)c1cccnc1` belongs 39.8 µM (active); to `CCN1C(=O)c2ccccc2C1Nc1ccc(OCCN2CCCCC2)cc1` (stereo not drawn), 12.6 µM (active); to `COc1ccc(CCN(C)CCCC(C#N)(c2cc(OC)c(OC)c(OC)c2)C(C)C)cc1OC` (stereo not drawn), 15.8 µM (active).
Still for that read-out and setting: to `O=C(OCC(O)CO)c1ccccc1Nc1ccnc2cc(Cl)ccc12` (stereo not drawn) belongs 39.8 µM (active).
In the case of `CN(C)CCOC(c1ccccc1)c1ccccc1`, the AC50 was 20 µM (active).
For the compound `CN1CCN(C2=Nc3cc(F)ccc3Cc3ccccc32)CC1`, the half-maximal activity concentration (AC50) is 22.4 µM (active).
The same measure, in the same setting: to `Cc1c(C)c2c(c(C)c1OC(=O)CCC(=O)OCCO)CC[C@@](C)(CCC[C@H](C)CCC[C@H](C)CCCC(C)C)O2` belongs 39.8 µM (active); to `CCCCCN=C(N)N/N=C/c1c[nH]c2ccc(OC)cc12`, 3.98 µM (active); to `CC(NCCC(c1ccccc1)c1ccccc1)c1ccccc1` (stereo not drawn), 2 µM (active).
Still for that read-out and setting: with `CCCCCCCCCCCCCCCCCCNC(=O)OC1CCN(C(=O)OC[C@H](COC(=O)N(Cc2cccc[n+]2CC)C(=O)c2ccccc2OC)OC)CC1` the figure was 39.8 µM (active); with `O=c1c(-c2ccccc2)c1-c1ccccc1`, 39.8 µM (active).
On the same count and under the same terms, with `CCN(CC)CCOc1ccc(C(O)(Cc2ccc(Cl)cc2)c2ccc(C)cc2)cc1` (stereo not drawn) the figure was 2.51 µM (active).
In the case of `C#C[C@]1(O)CC[C@H]2[C@@H]3[C@H](C)CC4=C(CCC(=O)C4)[C@H]3CC[C@@]21C`, the compound was called inactive.
For the compound `CN(C)CCCSc1ccccc1NC(=O)/C=C/c1ccccc1`, the AC50 was 15.8 µM (active).
The same measure, in the same setting: with `C=CCc1ccccc1OCC(O)CNC(C)C` (stereo not drawn) the figure was 28.2 µM (active); with `Cc1cc(O)c(C(C)C)cc1Cl`, 35.5 µM (active); with `CCCCOc1ccc(C(=O)CCN2CCCCC2)cc1`, 25.1 µM (active).
For the compound `Cc1cccc(N(C)C(=S)Oc2ccc3c(c2)CCC3)c1`, the AC50 was 39.8 µM (active).
Same read-out and setting: to `CCCCCCCCOc1ccccc1C(=O)Nc1ccc(C(=O)OCC[N+](C)(CC)CC)cc1` belongs 10 µM (active); to `CCCCCCCCNC(C)C(O)c1ccc(SC(C)C)cc1` (stereo not drawn), 14.1 µM (active).
For `O=C(CCN1CCN2CCCC2C1)N1c2ccccc2Sc2ccc(Cl)cc21` (stereo not drawn), the half-maximal activity concentration (AC50) is 11.2 µM (active).
The same measure, in the same setting: to `O[C@@H](COc1cccc2ncccc12)CN1CCN(C2c3ccccc3[C@@H]3[C@H](c4ccccc42)C3(F)F)CC1` (stereo partly drawn) belongs 10 µM (active); to `CCCCN(CCCC)CCC(O)c1cc2c(Cl)cc(Cl)cc2c2cc(C(F)(F)F)ccc12` (stereo not drawn), 7.94 µM (active).
Regarding `CCN(CC)CCNc1ccc(CO)c2sc3ccccc3c(=O)c12`, the AC50 is 17.8 µM (active).
On to `CCN1CCCC(OC(=O)C(c2ccccc2)c2ccccc2)C1` (stereo not drawn), for which the AC50 is 25.1 µM (active).

The conditions of the next assay: Ebola virus entry assay, ratio channel.
As for `CN(C)CCOc1ccccc1Cc1ccccc1`, the AC50 is 3.16 µM (active).
On the same count and under the same terms, to `NCc1ccccc1Sc1ccccc1CO` belongs 20 µM (active); to `CCCOC(C(=O)OC1CCN(C)CC1)(c1ccccc1)c1ccccc1`, 7.08 µM (active); to `COc1cc2c(cc1OC)-c1cc(=Nc3c(C)cc(C)cc3C)n(C)c(=O)n1CC2`, 15.8 µM (active).
Take `CCN(CC)CCOC(=O)C(c1ccccc1)c1ccccc1`: the outcome was inactive.
`N[C@H](C(=O)O)[C@@H](O)c1ccc(O)c(O)c1`: the AC50 was 20 µM (active).
As for `CCCCOc1cc(C(=O)OCCN(CC)CC)ccc1N`, the AC50 was 31.6 µM (active).
On the same count and under the same terms, to `CCOC(=O)COc1ccc2c(C)c(CCN(CC)CC)c(=O)oc2c1Cl` belongs 25.1 µM (active); to `CCN(CC)CCOC(=O)C(Cc1cccc2ccccc12)CC1CCCO1` (stereo not drawn), 11.2 µM (active).
Still for that read-out and setting: to `CO[C@@H]1[C@@H](O[C@@H]2O[C@H](C)[C@@H](O[C@H]3C[C@@](C)(O)[C@@H](O)[C@H](C)O3)[C@H](N(C)C)[C@H]2O)[C@@H](CC=O)C[C@@H](C)[C@@H](O[C@@H]2CC[C@H](N(C)C)[C@@H](C)O2)/C=C/C=C/C[C@@H](C)OC(=O)C[C@H]1OC(C)=O` belongs 3.55 µM (active).
As to `CN(C)CCOC(c1ccccc1)c1ccc(Br)cc1` (stereo not drawn), the AC50 is 11.2 µM (active).
On the same count and under the same terms, with `CC(C)(C)c1ccc(C(O)CCCN2CCC(C(O)(c3ccccc3)c3ccccc3)CC2)cc1` (stereo not drawn) the figure was 0.891 µM (active); with `CCN(CC)CCOc1ccccc1C(=O)CCc1ccccc1`, 14.1 µM (active).
Regarding `COC(=O)Nc1nc2ccc(S(=O)c3ccccc3)cc2[nH]1` (stereo not drawn), the AC50 was 1.78 µM (active).
As for `CN(C)C/C=C(/c1ccc(Br)cc1)c1cccnc1`, the result was inactive.
In the case of `CCN1C(=O)c2ccccc2C1Nc1ccc(OCCN2CCCCC2)cc1` (stereo not drawn), the AC50 was 15.8 µM (active).
With `COc1ccc(CCN(C)CCCC(C#N)(c2cc(OC)c(OC)c(OC)c2)C(C)C)cc1OC` (stereo not drawn), the AC50 is 14.1 µM (active).
Regarding `O=C(OCC(O)CO)c1ccccc1Nc1ccnc2cc(Cl)ccc12` (stereo not drawn), the half-maximal activity concentration (AC50) is 20 µM (active).
On the same count and under the same terms, with `CN(C)CCOC(c1ccccc1)c1ccccc1` the figure was 17.8 µM (active).
On the same count and under the same terms, to `CN1CCN(C2=Nc3cc(F)ccc3Cc3ccccc32)CC1` belongs 31.6 µM (active).
`Cc1c(C)c2c(c(C)c1OC(=O)CCC(=O)OCCO)CC[C@@](C)(CCC[C@H](C)CCC[C@H](C)CCCC(C)C)O2`: the result was inactive.
As to `CCCCCN=C(N)N/N=C/c1c[nH]c2ccc(OC)cc12`, the AC50 is 3.16 µM (active).
Same read-out and setting: to `CC(NCCC(c1ccccc1)c1ccccc1)c1ccccc1` (stereo not drawn) belongs 2.51 µM (active).
As for `CCCCCCCCCCCCCCCCCCNC(=O)OC1CCN(C(=O)OC[C@H](COC(=O)N(Cc2cccc[n+]2CC)C(=O)c2ccccc2OC)OC)CC1`, the outcome was inactive.
For the compound `O=c1c(-c2ccccc2)c1-c1ccccc1`, the AC50 is 39.8 µM (active).
In the case of `CCN(CC)CCOc1ccc(C(O)(Cc2ccc(Cl)cc2)c2ccc(C)cc2)cc1` (stereo not drawn), the half-maximal activity concentration (AC50) was 1.78 µM (active).
The same measure, in the same setting: to `C#C[C@]1(O)CC[C@H]2[C@@H]3[C@H](C)CC4=C(CCC(=O)C4)[C@H]3CC[C@@]21C` belongs 15.8 µM (active); to `CN(C)CCCSc1ccccc1NC(=O)/C=C/c1ccccc1`, 12.6 µM (active).
Take `C=CCc1ccccc1OCC(O)CNC(C)C` (stereo not drawn): the AC50 was 25.1 µM (active).
As to `Cc1cc(O)c(C(C)C)cc1Cl`, the outcome was inactive.
As for `CCCCOc1ccc(C(=O)CCN2CCCCC2)cc1`, the AC50 is 31.6 µM (active).
Take `Cc1cccc(N(C)C(=S)Oc2ccc3c(c2)CCC3)c1`: the result was inactive.
For `CCCCCCCCOc1ccccc1C(=O)Nc1ccc(C(=O)OCC[N+](C)(CC)CC)cc1`, the AC50 was 2.51 µM (active).
Same read-out and setting: with `CCCCCCCCNC(C)C(O)c1ccc(SC(C)C)cc1` (stereo not drawn) the figure was 11.2 µM (active).
Same read-out and setting: to `O=C(CCN1CCN2CCCC2C1)N1c2ccccc2Sc2ccc(Cl)cc21` (stereo not drawn) belongs 10 µM (active); to `O[C@@H](COc1cccc2ncccc12)CN1CCN(C2c3ccccc3[C@@H]3[C@H](c4ccccc42)C3(F)F)CC1` (stereo partly drawn), 10 µM (active).
Regarding `CCCCN(CCCC)CCC(O)c1cc2c(Cl)cc(Cl)cc2c2cc(C(F)(F)F)ccc12` (stereo not drawn), the half-maximal activity concentration (AC50) is 4.47 µM (active).
On the same count and under the same terms, with `CCN(CC)CCNc1ccc(CO)c2sc3ccccc3c(=O)c12` the figure was 14.1 µM (active); with `CCN1CCCC(OC(=O)C(c2ccccc2)c2ccccc2)C1` (stereo not drawn), 20 µM (active).
